Experimental findings from the supplement of paper PMC4466140 are described below.

In one assay the target is ScBbc1. As to the kind of experiment: SPOT peptide array binding signal intensity (averaged, normalized) (arbitrary units (background-subtracted, floor 0; scale differs between SH3 domains)); higher = stronger binding of the SH3 domain to the peptide. A digest of the protocol:
(§1)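 Spot intensities were captured after detection with anti-GST antibody, an HRP-linked anti-mouse secondary and luminol, and quantified with Genespotter. The probes were GST-fused SH3 domains from four yeast species, produced in E. coli BL21(DE3), purified on glutathione Sepharose and incubated at 10 μg/ml overnight at 4°C on cellulose-bound synthetic 15-mer peptides with cysteines replaced by serines. Binding signal is the normalized, background-subtracted spot intensity averaged over replicates, and its arbitrary units differ between domains.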
As for TTAPALPSLPPPPLL, the “SPOT peptide array binding signal intensity” value turned out to be 1.

Another assay has as its target ScBem1-D1. The description is as above. The essentials:
as §1
As for TTAPALPSLPPPPLL, the “SPOT peptide array binding signal intensity” value amounted to 2.

A further assay deals with ScBzz1-D1. Described as above. A digest of the protocol:
as §1
As to TTAPALPSLPPPPLL, the “SPOT peptide array binding signal intensity” value is 190.

The target of the next assay is ScBzz1-D2. The assay is described as above. The essentials:
as §1
Take TTAPALPSLPPPPLL: the “SPOT peptide array binding signal intensity” value was not above 0.

The next assay concerns the target ScCyk3. The description is as above. A digest of the protocol: as §1
As to TTAPALPSLPPPPLL, the “SPOT peptide array binding signal intensity” value was not above 0.

In the next assay the target is ScFus1. The assay is described as above. A digest of the protocol: as §1
For TTAPALPSLPPPPLL, the “SPOT peptide array binding signal intensity” value was not above 0.

In the next assay the target is ScHof1. Described as above. A digest of the protocol: as §1
On to TTAPALPSLPPPPLL, for which the “SPOT peptide array binding signal intensity” value is 2250.

The target of the next assay is ScHse1. The assay is described as above. The essentials: as §1
As to TTAPALPSLPPPPLL, the “SPOT peptide array binding signal intensity” value was not above 0.

In another assay the target is ScLsb1. Described as above. The essentials: as §1
With TTAPALPSLPPPPLL, the “SPOT peptide array binding signal intensity” value is not above 0.

The target of the next assay is ScLsb2. The description is as above. A digest of the protocol:
as §1
Consider TTAPALPSLPPPPLL, for which the “SPOT peptide array binding signal intensity” value was not above 0.

The target of the next assay is ScLsb3. Described as above. A digest of the protocol:
as §1
Take TTAPALPSLPPPPLL: the “SPOT peptide array binding signal intensity” value was not above 0.

In the next assay the target is ScLsb4. Described as above. The essentials: as §1
As to TTAPALPSLPPPPLL, the “SPOT peptide array binding signal intensity” value was not above 0.

Another assay concerns the target ScMyo3. Described as above. The essentials: as §1
As for TTAPALPSLPPPPLL, the “SPOT peptide array binding signal intensity” value is 2800.

The next assay deals with ScMyo5. The assay is described as above. The essentials:
as §1
As to TTAPALPSLPPPPLL, the “SPOT peptide array binding signal intensity” value stood at 2300.

The target in a further assay is ScNbp2. The assay is described as above. A digest of the protocol: as §1
Take TTAPALPSLPPPPLL: the “SPOT peptide array binding signal intensity” value was not above 0.

In another assay the target is ScPex13. Described as above. The essentials:
as §1
Consider TTAPALPSLPPPPLL, for which the “SPOT peptide array binding signal intensity” value turned out to be 214.

The next assay deals with ScRvs167. Described as above. A digest of the protocol: as §1
For TTAPALPSLPPPPLL, the “SPOT peptide array binding signal intensity” value was not above 0.

A further assay concerns the target ScSho1. The description is as above. The essentials: as §1
With TTAPALPSLPPPPLL, the “SPOT peptide array binding signal intensity” value is 42.
